Test results reported in PubChem BioAssay (NCATS).
Records with an inconclusive call do not appear. The source made the active and inactive calls. Calls follow the shape of the dose curve; as a rule, active = well fitted cell-killing curve with a large enough effect; inconclusive = small, poorly fitted or top-dose-only effect, or effect the other way; inactive = flat fitted curve, though single readings scatter.

Legend:
Assay in all cases: Primary qHTS to identify gynecologic anti-cancer compounds using libraries of approved drugs and bioactive compounds (AID 1345084); also: nearly all actives have a fitted effect of over 55% in size
C33A = conditions: Gynecologic cancer cell panel viability, ATPlite luminescence, 48 h; series mostly up to 57.5 µM
Summary of the method: (§1)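 In this quantitative HTS, cell killing is estimated from loss of ATP-dependent luciferase light. Cells see five compound concentrations over a 48 h exposure.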

CAOV3 = conditions: Gynecologic cancer cell panel viability, ATPlite luminescence, 48 h; series mostly up to 57.5 µM
Summary of the method: as §1

CASKI = conditions: Gynecologic cancer cell panel viability, ATPlite luminescence, 48 h; series mostly up to 57.5 µM
Summary of the method: as §1

Es-2 = conditions: Gynecologic cancer cell panel viability, ATPlite luminescence, 48 h; series mostly up to 57.5 µM
Summary of the method: as §1

HeLa = conditions: Gynecologic cancer cell panel viability, ATPlite luminescence, 48 h; series mostly up to 57.5 µM
Summary of the method: as §1

Hek293T = conditions: Gynecologic cancer cell panel viability, ATPlite luminescence, 48 h, control line for the selectivity index; series mostly up to 57.5 µM
Summary of the method: as §1

JEG-3 = conditions: Gynecologic cancer cell panel viability, ATPlite luminescence, 48 h; series mostly up to 57.5 µM
Summary of the method: as §1

OV90 = conditions: Gynecologic cancer cell panel viability, ATPlite luminescence, 48 h; series mostly up to 57.5 µM
Summary of the method: as §1

PA-1 = conditions: Gynecologic cancer cell panel viability, ATPlite luminescence, 48 h; series mostly up to 57.5 µM
Summary of the method: as §1

SKOV3 = conditions: Gynecologic cancer cell panel viability, ATPlite luminescence, 48 h; series mostly up to 57.5 µM
Summary of the method: as §1

Tov-21-G = conditions: Gynecologic cancer cell panel viability, ATPlite luminescence, 48 h; series mostly up to 57.5 µM
Summary of the method: as §1

Tov112D = conditions: Gynecologic cancer cell panel viability, ATPlite luminescence, 48 h; series mostly up to 57.5 µM
Summary of the method: as §1
% is scaled to controls: 0 for no effect and ±100 for the full control effect.

Cn1nc(C(C)(C)C)cc1C(=O)NC(Cc1cccc(Cl)c1)C(=O)NCC#N (stereo not drawn)
inactive: Potency (C33A) | Potency (CAOV3) | Potency (CASKI) | Potency (Es-2) | Potency (HeLa) | Potency (Hek293T) | Potency (JEG-3) | Potency (OV90) | Potency (PA-1) | Potency (SKOV3) | Potency (Tov-21-G) | Potency (Tov112D)

O=C(O)/C=C/c1ccc(O)c(O[C@@H]2O[C@H](CO)[C@@H](O)[C@H](O)[C@H]2O)c1
inactive: Potency (C33A) | Potency (CAOV3) | Potency (CASKI) | Potency (Es-2) | Potency (HeLa) | Potency (Hek293T) | Potency (JEG-3) | Potency (OV90) | Potency (PA-1) | Potency (SKOV3) | Potency (Tov-21-G) | Potency (Tov112D)

Nc1ncnc2c([C@@H]3N[C@H](CO)[C@@H](O)[C@H]3O)c[nH]c12
inactive: Potency (C33A) | Potency (CAOV3) | Potency (CASKI) | Potency (Es-2) | Potency (HeLa) | Potency (Hek293T) | Potency (JEG-3) | Potency (OV90) | Potency (PA-1) | Potency (SKOV3) | Potency (Tov-21-G) | Potency (Tov112D)

CCOc1cc(C)c(Cl)cc1S(=O)(=O)n1cnc2ccccc21
inactive: Potency (C33A) | Potency (CAOV3) | Potency (CASKI) | Potency (Es-2) | Potency (HeLa) | Potency (Hek293T) | Potency (JEG-3) | Potency (OV90) | Potency (PA-1) | Potency (SKOV3) | Potency (Tov-21-G) | Potency (Tov112D)

C=C1C(=O)OC2CC(C)=C(C(C)CCCO)C(O)C12 (stereo not drawn)
inactive: Potency (C33A) | Potency (CAOV3) | Potency (CASKI) | Potency (Es-2) | Potency (HeLa) | Potency (Hek293T) | Potency (JEG-3) | Potency (OV90) | Potency (PA-1) | Potency (SKOV3) | Potency (Tov-21-G) | Potency (Tov112D)

COc1c2c(c(CO)c3c1C(=O)OC3)OC1(C)CCC3(O)C(C)(C)OC(=O)CCC3(C)C1C2 (stereo not drawn)
inactive: Potency (C33A) | Potency (CAOV3) | Potency (CASKI) | Potency (Es-2) | Potency (HeLa) | Potency (Hek293T) | Potency (JEG-3) | Potency (OV90) | Potency (PA-1) | Potency (SKOV3) | Potency (Tov-21-G) | Potency (Tov112D)

COC(=O)C1=CO[C@@H](O[C@@H]2O[C@H](CO)[C@@H](O)[C@H](O)[C@H]2O)[C@@H]2[C@@](C)(O)[C@@H](OC(=O)/C=C/c3ccc(O)cc3)C[C@]12O
inactive: Potency (C33A) | Potency (CAOV3) | Potency (CASKI) | Potency (Es-2) | Potency (HeLa) | Potency (Hek293T) | Potency (JEG-3) | Potency (OV90) | Potency (PA-1) | Potency (SKOV3) | Potency (Tov-21-G) | Potency (Tov112D)

C/C=C/C(O)C1OC(=O)CC1Nc1ccc(C(=O)O)cc1 (stereo not drawn)
inactive: Potency (C33A) | Potency (CAOV3) | Potency (CASKI) | Potency (Es-2) | Potency (HeLa) | Potency (Hek293T) | Potency (JEG-3) | Potency (OV90) | Potency (PA-1) | Potency (SKOV3) | Potency (Tov-21-G) | Potency (Tov112D)

COc1ccccc1Oc1ccc(N(Cc2cccnc2)S(=O)(=O)CC(F)(F)F)cc1
inactive: Potency (C33A) | Potency (CAOV3) | Potency (CASKI) | Potency (Es-2) | Potency (HeLa) | Potency (Hek293T) | Potency (JEG-3) | Potency (OV90) | Potency (PA-1) | Potency (SKOV3) | Potency (Tov-21-G) | Potency (Tov112D)

C[C@@H]1O[C@@H](O[C@@H]2CO[C@@H](O[C@H]3CC[C@@]4(C)C(CC[C@]5(C)C4CC=C4[C@@H]6CC(C)(C)CC[C@]6(C(=O)O[C@@H]6O[C@H](CO)[C@@H](O)[C@H](O)[C@H]6O)CC[C@]45C)[C@]3(C)CO)[C@H](O)[C@H]2O[C@@H]2O[C@H](CO)[C@@H](O)[C@H](O)[C@H]2O)[C@H](O)[C@H](O)[C@H]1O (stereo partly drawn)
inactive: activity change, negative = cytotoxicity (C33A) 16.4% [at 11.6 µM] | activity change, negative = cytotoxicity (CAOV3) 15.5% [at 11.6 µM] | activity change, negative = cytotoxicity (CASKI) 3.56% [at 11.6 µM] | activity change, negative = cytotoxicity (Es-2) 19.8% [at 11.6 µM] | activity change, negative = cytotoxicity (HeLa) -1.12% [at 11.6 µM] | activity change, negative = cytotoxicity (Hek293T) -12.7% [at 11.6 µM] | activity change, negative = cytotoxicity (JEG-3) -4.12% [at 11.6 µM] | activity change, negative = cytotoxicity (OV90) -13.3% [at 11.6 µM] | activity change, negative = cytotoxicity (PA-1) -2.56% [at 11.6 µM] | activity change, negative = cytotoxicity (SKOV3) 6.8% [at 11.6 µM] | activity change, negative = cytotoxicity (Tov-21-G) 4.72% [at 11.6 µM] | activity change, negative = cytotoxicity (Tov112D) 0.619% [at 11.6 µM]

C[C@@H]1C[C@@H]([C@@H](O)C(C)(C)O)O[C@H]2C[C@@]3(C)C(=C12)C[C@H](O)[C@H]1[C@@]2(C)CCC(=O)C(C)(C)C2CC[C@@]13C (stereo partly drawn)
inactive: Potency (C33A) | Potency (CAOV3) | Potency (CASKI) | Potency (Es-2) | Potency (HeLa) | Potency (Hek293T) | Potency (JEG-3) | Potency (OV90) | Potency (PA-1) | Potency (SKOV3) | Potency (Tov-21-G) | Potency (Tov112D)

CC/C=C\CCO[C@@H]1O[C@H](CO)[C@@H](O)[C@H](O)[C@H]1O
inactive: Potency (C33A) | Potency (CAOV3) | Potency (CASKI) | Potency (Es-2) | Potency (HeLa) | Potency (Hek293T) | Potency (JEG-3) | Potency (OV90) | Potency (PA-1) | Potency (SKOV3) | Potency (Tov-21-G) | Potency (Tov112D)

O=C(O)[C@H](Cc1ccc(Nc2nccc3ccncc23)cc1)NC1=C(Br)C(=O)C12CCCCC2
inactive: Potency (C33A) | Potency (CAOV3) | Potency (CASKI) | Potency (Es-2) | Potency (HeLa) | Potency (Hek293T) | Potency (JEG-3) | Potency (OV90) | Potency (PA-1) | Potency (SKOV3) | Potency (Tov-21-G) | Potency (Tov112D)

C[C@@H]1N[C@H]2N(C1=O)c1ccccc1[C@@]2(O)C[C@@H]1C(=O)N[C@@H](C)c2nc3ccccc3c(=O)n21
inactive: Potency (C33A) | Potency (CAOV3) | Potency (CASKI) | Potency (Es-2) | Potency (HeLa) | Potency (Hek293T) | Potency (JEG-3) | Potency (OV90) | Potency (PA-1) | Potency (SKOV3) | Potency (Tov-21-G) | Potency (Tov112D)
